# D1 agonist – Allosteric Agonists of the Human D1 Dopamine Receptor: qHTS; activation, % at 2 µM; actives 1% (n = 360,000); HEK293 T-REx D1 cells, calcium flux, agonist mode; D(1A) dopamine receptor (Homo sapiens), P21728; AID 504660, 2011
#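 Inducible HEK293 T-REx D1 cells, force-coupled to calcium signalling, were plated at 4000 cells/well with tetracycline and held overnight at 30 C. After no-wash calcium dye loading, compound-evoked calcium rise over 180 s flagged agonists.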
# D1 antag – Antagonist of Human D 1 Dopamine Receptor: qHTS | HEK293 TREx D1 cells, calcium flux, dopamine EC80; stronger effect = lower value | activity change, negative = inhibition, % at 10 µM | actives 3.2% (n = 360,000); in the data active = activity change below about -30%
#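 Allosteric or orthosteric antagonism assessed as attenuation of the calcium response to EC80 dopamine, added 180 s after compound, in induced HEK293 Trex D1 cells loaded with no-wash calcium dye.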
# TRHR ag – qHTS for Small Molecule Agonists and Allosteric Enhancers of Human TRH Receptor: Primary Screen for Agonists; Thyrotropin-releasing hormone receptor (Homo sapiens), P34981; TRHR cells, calcium flux fluo-8, FDSS agonist mode; activation, % at 2 µM; actives 0.18% (n = 360,000)
# Target sequence (P34981 whole entry, looked up): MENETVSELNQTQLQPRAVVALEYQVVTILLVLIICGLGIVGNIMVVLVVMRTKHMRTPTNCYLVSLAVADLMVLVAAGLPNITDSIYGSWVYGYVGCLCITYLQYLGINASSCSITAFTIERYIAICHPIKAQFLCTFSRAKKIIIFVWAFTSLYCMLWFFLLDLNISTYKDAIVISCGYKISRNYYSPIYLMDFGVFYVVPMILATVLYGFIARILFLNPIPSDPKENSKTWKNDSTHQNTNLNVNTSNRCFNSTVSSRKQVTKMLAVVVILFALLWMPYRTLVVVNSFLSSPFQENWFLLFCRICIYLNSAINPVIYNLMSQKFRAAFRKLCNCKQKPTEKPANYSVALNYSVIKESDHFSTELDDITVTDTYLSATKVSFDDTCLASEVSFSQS
#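 TRHR-expressing cells loaded with fluo-8 calcium dye; 23 nL library compound pin-transferred, kinetic FDSS fluorescence (Ex 480/Em 530) recorded about 180 s for agonist-induced calcium release, before a 10 nM TRH EC20 addition for potentiator mode.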
# D1 potentiator – Potentiators of Human D1 Dopamine Receptor: qHTS | D(1A) dopamine receptor (Homo sapiens), P21728 | HEK293 TREx D1 cells, calcium flux, dopamine EC20 potentiation | potentiation, % at 10 µM | actives 0.036% (n = 360,000) | AID 504651, 2011; in the data active = potentiation above about 30%
# TRHR PAM – qHTS for Small Molecule Agonists and Allosteric Enhancers of Human TRH Receptor: Primary Screen for Enhancers | Thyrotropin-releasing hormone receptor (Homo sapiens), P34981 | enhancement, % at 2 µM | actives 0.66% (n = 360,000) | TRHR cells, fluo-8 calcium fluorescence, EC20 TRH enhancement; in the data active = enhancement above about 30%
#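 TRHR-expressing cells loaded with fluo-8 calcium dye were read kinetically (ex 480/em 530) during compound addition, then stimulated with an EC20 of TRH (10 nM final). Enhancement of the Gq-mediated intracellular calcium response was scored.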
# A number is an active result; . = inactive; / = no result given. Most compounds without a hit are left out; they make up all but 4.7% or so of the library. Cut-off read from the data, not from the text of the source, unless noted: active = activation above about 30%; inactive = the rest.
SMILES,D1 agonist,D1 antag,TRHR ag,D1 potentiator,TRHR PAM
O=C(Nc1ccc2nc3n(c(=O)c2c1)CCCCC3)c1c(F)ccc([N+](=O)[O-])c1F,.,-42,.,.,.
O=C(Nc1cccc(C(F)(F)F)c1)c1ccc(Cn2cc(Br)cn2)o1,34,-31,.,.,.
CCOc1cc(OCC)cc(C(=O)Nc2cccc(-c3nc4ccccc4[nH]3)c2)c1,.,-37.9,.,.,.
CCCN(C(=O)Nc1cn(CC(C)C)c(=O)c2ccccc12)c1ccc(F)cc1,.,.,.,.,.
O=C(Nc1ccc(F)cc1)c1cccnc1NCCc1ccccc1,.,-33.2,.,.,.
Cc1nc(-c2ccc(C)c(S(=O)(=O)N3CCC(C(=O)NCc4ccc(Cl)cc4)CC3)c2)no1,.,.,.,.,30.3
CCN(CC)c1ccc(/C=C/C(=O)C2C(=O)C=C(C)OC2=O)cc1 (stereo not drawn),245.8,-78.9,221.8,.,39.6
CCOC(=O)C1=C(c2ccccc2)N=c2s/c(=C\c3cccc(O)c3)c(=O)n2C1c1cccs1 (stereo not drawn),.,.,.,.,.
Cc1ccc(/C=C/C(=O)Nc2cc(S(=O)(=O)N3CCOCC3)ccc2N2CCOCC2)cc1,.,.,.,/,.
CC(C)N(C)Cc1cn(C)nc1-c1ccc(Oc2ccccc2)cc1,.,.,.,.,36
CCCCN1CCc2nc(Nc3ccc(OC)cc3OC)ncc2C1,.,.,.,.,.
COc1ccc(NC(=O)CSc2nnc(Cc3cccn3C)n2-c2ccc(F)cc2)cc1OC,.,-45,.,.,.
O=S(=O)(NC1CCC(CNS(=O)(=O)c2c(F)cccc2F)CC1)c1ccc2c(c1)OCCO2 (stereo not drawn),.,.,.,.,.
CCCNC(=O)c1ccc(N2CCC3(CC2)CC(c2cccc(Br)c2)=NO3)c([N+](=O)[O-])c1,.,-44,.,.,.
Cn1nnnc1SCCCNCc1ccccc1OCc1ccc(Cl)cc1,75.1,-38.8,.,.,.
CCC(C(=O)Nc1ccc(C(C)C)cc1)n1nc(C)n2c(cc3cc(C)ccc32)c1=O (stereo not drawn),.,.,.,.,.
CCCCCc1ccc(OCCCC[n+]2ccccc2)c(CCCCC)c1,96,.,.,.,.
O=C(/C=C/c1ccc2c(c1)OCO2)NCCSCc1c(Cl)cccc1Cl,42.2,-32.1,.,.,.
Cc1cc(C)cc(NC(=O)c2cc(C)nc3c2c(C)nn3-c2ccccc2)c1,.,.,.,.,.
COC(=O)c1scc(C#N)c1N/N=C(\C#N)S(=O)(=O)c1ccc(Cl)cc1,.,-32,.,.,.
CCCCNC(=S)N/N=C1\C(=O)c2cccc3cccc1c23,.,.,.,.,.
CCCS(=O)(=O)c1nc(S(=O)(=O)c2ccc(Cl)cc2)c(N2CCC(O)CC2)s1,.,.,.,52,.
CN(C)C(CNC(=O)c1cc(S(=O)(=O)N(C)Cc2ccccc2)ccc1Cl)c1ccco1 (stereo not drawn),.,.,.,.,.
CCOC(=O)Cn1c(=O)oc2cc(S(=O)(=O)N3CCN(c4ccc(F)cc4)CC3)ccc21,.,.,.,.,.
COc1cccc2cc(-c3nc4sc(C(=O)Nc5ccc(F)cc5F)c(C)c4c(=O)[nH]3)c(=O)oc12,.,.,.,.,.
Cc1ccc2oc(C(=O)NCc3ccc(S(N)(=O)=O)cc3)cc(=O)c2c1,.,.,.,.,.
Nc1ccccc1C(=O)/C=C/c1ccc2c(c1)OCO2,.,-35,.,.,.
COC(=O)c1cc(NC(=O)Nc2ccc3snnc3c2)cc(C(=O)OC)c1,.,.,.,.,.
Cc1cc(Cl)ccc1NC(=S)NCc1ccccc1Cl,.,-32.4,.,.,.
CCc1cc(C(=O)OC)c(NC(=O)CSc2nccn2C)s1,.,.,.,.,.

# Source: PubChem BioAssay
